According to ChEMBL document CHEMBL4513135, “CO-ADD screening of IQOG CSIS (Spain) compounds”:
Potency and affinity values are given separately.

tested on: Candida albicans; details: 32 ug/mL
Further: assay method not described here.

Structure (SMILES) | Inhibition [%]
COc1ccc(-c2cc(-c3ccccc3)c(C#N)c(N)n2)cc1 | -5.4
Cl.ClCCCN1CCCCC1 | 1.17
N#CC1=C(Cl)Oc2c(ccc3ccccc23)C1c1ccccc1 (stereo not given) | 4.15
COc1ccc(C=C2N=C(c3ccccc3)OC2=O)cc1 | 0.77
CCOC(=O)c1c(C)[nH]c(=O)c(C#N)c1-c1ccccc1 | 2.08
CCOC(=O)/C(C#N)=C\c1ccc(Cl)cc1 | -0.09
CCOC(=O)C1=C(C)Oc2nc3c(c(N)c2C1c1nccn1C)CCC3 (stereo not given) | -1.64
C/C(Cc1ccccc1)=N/NC(=O)c1c[nH]c2ccc(O)cc12 | 0.37
Cc1ccc(-c2c(C#N)c(N)nc3c2S(=O)(=O)OC3(C)C)cc1 | 1.92
CNC(=O)c1cc2cc(OC)ccc2[nH]1 | -0.84
N#Cc1cc(C#N)c(N2CCC(Cc3ccccc3)CC2)nc1N | 1.71
C#CCNc1nc(N)c(C#N)c(-c2ccccc2)c1C#N | 2.85
COc1ccc(C2c3ccc4ccccc4c3OC(=NBr)C2(Br)C#N)cc1OC (stereo not given) | 5.08
CNC(=O)NC1(C(=O)O)CC1c1ccccc1 (stereo not given) | 0.9
CCOC(=O)C1=C(C)OC(N)=C(C#N)C1c1ccco1 (stereo not given) | 1.71
Cc1ccc(CNNC(=O)c2c[nH]c3ccccc23)cc1 | -1.04
Cl.Cl.Cn1c(CNc2ccccc2)cc2cc(OCCCC3CCN(Cc4ccccc4)CC3)ccc21 | 1.7
N#Cc1c(-c2ccccc2)c2ccc3ccccc3c2oc1=O | 3.25
O=C1OC(c2ccc([N+](=O)[O-])cc2)=NC1=Cc1ccccc1 | 1.83
Cn1c(CNNC(=O)Cc2cccc3ccccc23)cc2ccccc21 | -0.25

Structure (SMILES) | Inhibition [%]
COc1ccc(-c2cc(-c3cc4ccccc4nc3Cl)cc(=O)[nH]2)cc1 | -0.7
O=Cc1cc2ccccc2nc1Cl | 7.94
COC(=O)/C(=C/c1ccc(O)cc1)NC(=O)c1ccccc1 | 1.73
CCOC(=O)C1=C(C)OC(N)=C(C#N)C1c1cccs1 (stereo not given) | 0.39
CC(=O)O[C@H]1CC[C@H](NC(=O)c2ccccc2)CC1 | 3.3
CCOC(=O)c1c(C)nc2nc3c(c(N)c2c1-c1ccccc1OC)CCCCC3 | -0.21
COc1ccc(/C=C2/N=C(c3ccccc3)OC2=O)cc1OC | -0.31
CN(C)c1nc(Cl)c(C#N)c(-c2ccccc2)c1C#N | 3.09
CN(Cc1cn(Cc2ccccc2)nn1)Cc1cc2cc(OCCCC3CCN(Cc4ccccc4)CC3)ccc2n1C | 2.75
COc1ccc2cc(C3C(C(C)=O)=C(C)Oc4nc5c(c(N)c43)CCC5)c(Cl)nc2c1 (stereo not given) | 12.4
C#CCN1CCc2nc3nc(N4CCCC4)c(C#N)cc3c(N)c2C1 | 1.92
C#CCNc1[nH]c2ccc(O)cc2c1C#N | 1.86
Cl.ClCCCCN1CCCCC1 | -0.33
c1ccc(COc2ccc3[nH]ccc3c2)cc1 | -1.1
COc1cccc(-c2c(C#N)c(=O)oc3c2ccc2ccccc23)c1 | 24.3
Cc1nc2c(cc1C#N)c(N)nn2C | 3.97
CSC1=NC2(CC2c2ccccc2)C(=O)N1C (stereo not given) | 0.11
Cc1[nH]c2ccc(OCc3ccccc3)cc2c1C(=O)NN | 1.23
COc1nc2ccc(C)cc2cc1C=O | 5.7
C#CCN(C)Cc1cc2cc(O)ccc2n1C.Cl | 2.77
